± gives the standard deviation of the averaged measurements.
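Further: End-point A600 read in BHI broth at 37 °C with 2% DMSO, inhibition computed as (1 − OD with compound plus ceftriaxone ÷ OD with ceftriaxone only) × 100.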

This test concerns Listeria monocytogenes 10403S. Nature of the test: growth inhibition relative to ceftriaxone-alone control; higher = stronger potentiation of ceftriaxone growth inhibition. The conditions noted are these: 10 µM; ceftriaxone 1 ug/ml; 12 h.
As for `Cc1cc(C)c(/C=C2\C(=O)Nc3ccccc32)[nH]1` [Semaxanib (SU5416)], the growth inhibition is -4.38 ± 12%.
The same measure for `O=c1cc(N2CCOCC2)oc2c(-c3ccccc3)cccc12`: 27.4 ± 29%; for `CCCNc1cccc(-n2ncc3c(N/N=C/c4ccncc4)ncnc32)c1`: -6.32 ± 14%; for `CCCS(=O)(=O)Nc1ccc(F)c(C(=O)c2c[nH]c3ncc(Cl)cc23)c1F`: 24.2 ± 22%.
The same measure for `N#Cc1c(NC(=O)c2cccc3ccccc23)sc2c1CCCC2`: -6.35 ± 1.2%; for `COc1cc(Nc2ncc(F)c(Nc3ccc4c(n3)N(COP(=O)(O)O)C(=O)C(C)(C)O4)n2)cc(OC)c1OC`: 10.1 ± 12%.
The value for `COC(=O)Nc1nc2ccc(S(=O)(=O)c3ccc(NC(=O)Nc4cc(C(F)(F)F)ccc4F)cc3)cc2[nH]1` was -13.3 ± 8.2%; that for `C[C@]1(O)C[C@@H](c2nc(-c3ccc4ccc(-c5ccccc5)nc4c3)c3c(N)nccn32)C1` [Linsitinib (OSI-906)] was 56.8 ± 25%; that for `Nc1nc(N)c2nc(-c3cccc(O)c3)c(-c3cccc(O)c3)nc2n1` was 63 ± 19%.
As to `O=C(NOCC(O)CO)c1cc(Br)c(F)c(F)c1Nc1ccc(I)cc1F` (stereo not drawn), the growth inhibition was determined as 100 ± 5.2%.
With `NS(=O)(=O)c1ccc(N/N=C2\C(=O)Nc3ccc(C(=O)NCc4ccncc4)cc32)cc1`, the growth inhibition was -9.46 ± 18%.
The value for `Cc1[nH]c(/C=C2\C(=O)Nc3ccccc32)c(C)c1CCC(=O)O` was 98.7 ± 2.4%.
In the case of `Cc1nc(-c2ccccc2)n2nc(NCCCN3CCOCC3)ncc12`, the growth inhibition worked out at 0.025 ± 1.1%.
The same measure for `CNC(=O)c1cncc(/C=C/c2c(Cl)cccc2Cl)c1`: -4.82 ± 4.5%; for `COc1cccc(Nc2nccc(-c3cnn4ncccc34)n2)c1`: -2.59 ± 1.4%; for `COc1ccc(-c2nn3ncccc3c2-c2ccnc(Nc3ccc(Cl)c(C(F)(F)F)c3)n2)cc1`: -8.69 ± 0.94%.
The same measure for `COc1cc2ncnc(Nc3ccc(C)c(O)c3)c2cc1OC`: -12.9 ± 9.4%; for `Cc1[nH]c(/C=C2\C(=O)Nc3ccc(S(=O)(=O)Cc4c(Cl)cccc4Cl)cc32)c(C)c1C(=O)N1CCC[C@@H]1CN1CCCC1`: 78 ± 5.2%; for `Cn1cc(C2=C(c3ccc(Cl)cc3Cl)C(=O)NC2=O)c2ccccc21`: 19.5 ± 33%.
The value for `CCc1cccc(CC)c1NC(=O)N1Cc2[nH]nc(NC(=O)c3ccc(N4CCN(C)CC4)cc3)c2C1` was 33.1 ± 4.9%.
With `O=C(O[C@H]1CN[C@H](C#Cc2cc3ncnc(Nc4ccc(Cc5ccccc5)cc4)c3s2)C1)N1CCOCC1`, the growth inhibition was -6.43 ± 10%.
The same measure for `O=C(Nc1n[nH]c2cc(-c3ccccc3)ccc12)C1CC1`: 4.09 ± 0.32%.
For `COc1cc(C)c(N(C)C(=O)CN(C)C)cc1Nc1nc(Nc2cccc(F)c2C(N)=O)c2cc[nH]c2n1`, the growth inhibition was -0.447 ± 1%.
The value for `N#Cc1c(NC(=O)c2ccc(F)cc2)sc2c1CCCC2` was 1.2 ± 5.5%; that for `COC(=O)Nc1nc2cc(Oc3cccc(NC(=O)Nc4cc(C(F)(F)F)ccc4F)c3)ccc2[nH]1` was -5.06 ± 1.8%.
As for `COc1cc(Nc2ncc3c(C)nc(-c4cccc(Oc5ccccc5)c4)n3n2)cc(OC)c1OC`, the growth inhibition was -18.3 ± 17%.
The same measure for `O=C1Nc2ccccc2/C1=C/Nc1ccc2[nH]c(=O)[nH]c2c1`: 7.54 ± 1.1%; for `C[C@H](NC(=O)/C(C#N)=C/c1cccc(Br)n1)c1ccccc1`: 99 ± 0.21%.
The value for `CCOc1ccc2c(-c3ccnc(Nc4cccc(C(F)(F)F)c4)n3)cnn2n1` was -8.14 ± 6.9%; that for `C[C@@H](N)[C@H]1CC[C@H](C(=O)Nc2ccncc2)CC1` was 24.6 ± 17%; that for `C/C(Nc1ccc(S(N)(=O)=O)cc1)=C1/C(=O)Nc2ccccc21` was -3.55 ± 0.8%.
The same measure for `CS(=O)(=O)CCNCc1ccc(-c2ccc3ncnc(Nc4ccc(OCc5ccccc5)cc4)c3c2)o1`: -2.04 ± 4.2%; for `CC(C)n1nc(-c2cc3cc(O)ccc3[nH]2)c2c(N)ncnc21`: 16.2 ± 10%; for `Cc1ccc(O)cc1Nc1ccnc2ccc(S(C)(=O)=O)cc12`: -11.4 ± 13%.
As for `Cc1ccc(C(=O)Nc2ccc(CN3CCN(C)CC3)c(C(F)(F)F)c2)cc1C#Cc1cnc2cccnn12`, the growth inhibition amounted to 94.4 ± 3.5%.
The same measure for `Oc1cccc(-c2nc(N3CCOCC3)c3oc4ncccc4c3n2)c1`: 22.4 ± 24%; for `COc1cc(N2CCC(N3CCN(C)CC3)CC2)ccc1Nc1ncc(Cl)c(Nc2ccccc2S(=O)(=O)C(C)C)n1`: 79.1 ± 24%.
The same measure for `NS(=O)(=O)c1ccc(NC=C2C(=O)Nc3ccc4ncsc4c32)cc1`: -8.58 ± 4.7%.

The values above are taken from the supplement of paper PMC5641865, “A screen for kinase inhibitors identifies antimicrobial imidazopyridine aminofurazans as specific inhibitors of the Listeria monocytogenes PASTA kinase PrkA” (The Journal of Biological Chemistry, 2017).
